# Read-outs that look alike come from different tables or passages of the source.
# Experiments:
# Set-up in all cases: species or system human, MV4-11 + K-562 + COLO205 + SK-N-BE2 + OVCAR-8
# [1] = system: CSNK1A1; conditions: read-out: apparent Kd, n = 1
# [2] = system: CSNK1D; conditions: read-out: apparent Kd; compound concentrations:100 nM and 1000 nM (sheet 'Samples'); n = 1
# [3] = system: MAPK9; conditions: read-out: apparent Kd, n = 1
# [4] = system: NLK; conditions: read-out: apparent Kd; compound concentrations:100 nM and 1000 nM (sheet 'Samples'); n = 1
# [5] = system: EPHA2; conditions: read-out: apparent Kd, n = 1
# [6] = system: EPHA4; conditions: read-out: apparent Kd, n = 1
# [7] = system: EPHB2; conditions: read-out: apparent Kd, n = 1
# [8] = system: EPHB4; conditions: read-out: apparent Kd, n = 1
# [9] = system: TGFBR2; conditions: read-out: apparent Kd, n = 1
# [10] = system: MAP4K5; conditions: read-out: apparent Kd, n = 1
# [11] = system: T1, DJA1; conditions: read-out: apparent Kd, compound concentrations: 100 nM and 1000 nM (sheet 'Samples'), n = 1
# T1 construct: gene DNAJA1
# [12] = system: PIK3CD; conditions: read-out: apparent Kd, n = 1
# [13] = system: MAPKAPK2; conditions: read-out: apparent Kd, n = 1
# [14] = system: BUB1; conditions: read-out: apparent Kd, n = 1
# [15] = system: PRKD3; conditions: read-out: apparent Kd, n = 1
# [16] = system: MAP2K1; conditions: read-out: apparent Kd, n = 1
# [17] = system: MAP2K2; conditions: read-out: apparent Kd, n = 1
# [18] = system: PDXK; conditions: read-out: apparent Kd, compound concentrations: 100 nM and 1000 nM (sheet 'Samples'), n = 1
# [19] = system: PDGFRB; conditions: read-out: apparent Kd, compound concentrations: 100 nM and 1000 nM (sheet 'Samples'), n = 1
# [20] = system: NQO2; conditions: read-out: apparent Kd, compound concentrations: 100 nM and 1000 nM (sheet 'Samples'), n = 1
# [21] = compound concentrations:100 nM and 1000 nM (sheet 'Samples')
smiles,measurement,setting,value
Nc1nc(N)c2nc(-c3ccccc3)[nH]c2n1 [SKF-12778],potency estimated from few doses,[1]; [21],0.972 µM
same,potency estimated from few doses,[2],2.13 µM
same,potency estimated from few doses,[3]; [21],2 µM
same,potency estimated from few doses,[4],1.66 µM
Cc1ccc(O)cc1Nc1ccnc2ccc(C(C)(C)C)cc12 [GW856805X],potency estimated from few doses,"[5]; compound concentrations: 100 nM and 1000 nM (sheet 'Samples'), CATDS: 8.0596912814025104E-2",0.0185 µM
same,potency estimated from few doses,"[6]; compound concentrations: 100 nM and 1000 nM (sheet 'Samples'), CATDS: 7.4195620286495498E-2",0.022 µM
same,potency estimated from few doses,"[7]; compound concentrations: 100 nM and 1000 nM (sheet 'Samples'), CATDS: 6.5287043089823998E-2",0.0293 µM
same,potency estimated from few doses,"[8]; compound concentrations: 100 nM and 1000 nM (sheet 'Samples'), CATDS: 0.113366992887299",0.00972 µM
same,potency estimated from few doses,"[9]; compound concentrations: 100 nM and 1000 nM (sheet 'Samples'), CATDS: 3.9995494154685202E-2",0.13 µM
CN1CCc2ccc(Nc3nccc(-c4c(-c5cccc(NC(=O)c6c(F)cccc6F)c5)nc5ccccn45)n3)cc2C1.Cl [GSK1010829B],potency estimated from few doses,"[10]; compound concentrations: 100 nM and 1000 nM (sheet 'Samples'), CATDS: 3.0196131161379001E-2",2.13 µM
Cn1cc(-c2ccc3c(c2)CCN3C(=O)Cc2cc(F)cc(C(F)(F)F)c2)c2c(N)ncnc21 [GSK2635225A],potency estimated from few doses,[11]; CATDS: 0.15894194998460401,0.902 µM
same,potency estimated from few doses,"[12]; compound concentrations: 100 nM and 1000 nM (sheet 'Samples'), CATDS: 0.457718684353002",0.139 µM
Cl.Cn1c(=O)c(Cc2ccc(F)cc2F)cc2cnc(NC3CCOCC3)nc21 [RO3308757-001],potency estimated from few doses,[5]; [21],1.13 µM
same,potency estimated from few doses,[6]; [21],0.743 µM
same,potency estimated from few doses,[7]; [21],0.364 µM
same,potency estimated from few doses,[8]; [21],0.268 µM
same,potency estimated from few doses,[3]; [21],1.03 µM
same,potency estimated from few doses,[13]; [21],0.669 µM
CC(C)c1nc(-c2ccc(F)c(NS(=O)(=O)c3c(F)cccc3F)c2)c(-c2ccnc(Nc3ccc(N4CCOCC4)nc3)n2)s1 [GSK1804250A],potency estimated from few doses,[14]; [21],0.553 µM
same,potency estimated from few doses,[15]; [21],0.51 µM
CC(C)c1nc(-c2cccc(NS(=O)(=O)c3c(F)cccc3F)c2)c(-c2ccnc(Nc3ccc(N4CCOCC4)nc3)n2)s1.Cl [GSK1723980B],potency estimated from few doses,"[14]; compound concentrations: 100 nM and 1000 nM (sheet 'Samples'), CATDS: 3.0141053938719398E-2",0.191 µM
same,potency estimated from few doses,"[15]; compound concentrations: 100 nM and 1000 nM (sheet 'Samples'), CATDS: 3.3451662470077102E-2",0.156 µM
CC(C)c1nc(-c2cccc(NS(=O)(=O)c3c(F)cccc3F)c2F)c(-c2ccnc(Nc3ccc(N4CCOCC4)nc3)n2)s1 [GSK2008607A],potency estimated from few doses,"[14]; compound concentrations: 100 nM and 1000 nM (sheet 'Samples'), CATDS: 2.5044910199505301E-2",0.721 µM
same,potency estimated from few doses,"[15]; compound concentrations: 100 nM and 1000 nM (sheet 'Samples'), CATDS: 2.5792208741447099E-2",0.671 µM
COc1ccc(-c2nc3n(c2-c2ccncc2)CCC3)cc1.COc1ccc(-c2nc3n(c2-c2ccncc2)CCC3)cc1.O=S(=O)(O)O.O=S(=O)(O)O [SKF-104493-B2],potency estimated from few doses,"[16]; compound concentrations: 100 nM and 1000 nM (sheet 'Samples'), CATDS: 9.8642022165156204E-2",2.4 µM
same,potency estimated from few doses,"[13]; compound concentrations: 100 nM and 1000 nM (sheet 'Samples'), CATDS: 0.15746092707453499",0.867 µM
N#Cc1cccc(Nc2nccc(-c3cnn4ncccc34)n2)c1 [GW778894X],potency estimated from few doses,[1]; [21],0.731 µM
same,potency estimated from few doses,[2],0.199 µM
same,potency estimated from few doses,[4],1.56 µM
same,potency estimated from few doses,[9]; [21],0.0357 µM
CC(=O)N1CCN(c2ccc(Nc3nccc(-c4sc(C(C)C)nc4-c4cccc(NS(=O)(=O)c5cccc(Cl)c5)c4)n3)cn2)CC1 [GSK1660437A],potency estimated from few doses,"[14]; compound concentrations: 100 nM and 1000 nM (sheet 'Samples'), CATDS: 4.8956093582398198E-2",0.873 µM
same,potency estimated from few doses,[11]; CATDS: 3.8253703176693299E-2,1.69 µM
same,potency estimated from few doses,"[15]; compound concentrations: 100 nM and 1000 nM (sheet 'Samples'), CATDS: 4.4377312299456101E-2",1.11 µM
O=S(=O)(CCOCc1ccc(-c2ccc3ncnc(Nc4ccc(OCc5cccc(F)c5)c(Cl)c4)c3c2)o1)c1ccccc1 [GW615311X],potency estimated from few doses,"[3]; compound concentrations: 100 nM and 1000 nM (sheet 'Samples'), CATDS: 2.2235644452826799E-2",2.36 µM
same,potency estimated from few doses,"[12]; compound concentrations: 100 nM and 1000 nM (sheet 'Samples'), CATDS: 0.10575353255485199",0.176 µM
Cc1cc(O)cc(C)c1/C=C/c1cncc(-c2nn[nH]n2)c1.Cl [GW441806A],potency estimated from few doses,"[5]; compound concentrations: 100 nM and 1000 nM (sheet 'Samples'), CATDS: 4.6112446535010898E-2",1.31 µM
Nc1c(C(=O)c2ccccc2)cnn1-c1ccc(F)cc1 [RO1151246-000],potency estimated from few doses,[16]; [21],1.47 µM
same,potency estimated from few doses,[17]; [21],1.54 µM
same,potency estimated from few doses,[13]; [21],0.665 µM
COc1cccc(C2=C(c3cn(C)c4c(C)cccc34)C(=O)NC2=O)c1 [RO3301012-000],potency estimated from few doses,[18]; CATDS: 9.7216683357623401E-2,2 µM
COc1cc2ncn(-c3cc(OCc4sccc4Cl)c(C(N)=O)s3)c2cc1OC [GSK448459A],potency estimated from few doses,[10]; [21],0.0308 µM
O=C1NC(=O)C(c2cccc(Cl)c2)=C1Nc1ccc(O)c(Cl)c1 [SB-409514],potency estimated from few doses,[19]; CATDS: 0.33776588797305401,1.28 µM
Cc1ccc(-n2nc(C(C)(C)C)cc2NC(=O)Nc2ccc(OCCN3CCOCC3)cc2)cc1 [BIRB0876BS],potency estimated from few doses,[12]; [21],0.00961 µM
Cc1ccc(NC(=O)Nc2ccccc2)cc1-c1ccc(C(=O)Nc2ccncc2)cc1 [GSK1398471A],potency estimated from few doses,[19]; CATDS: 0.100538994858546,1.94 µM
Clc1ccc(-c2nn3ncccc3c2-c2ccnc(Nc3ccccc3)n2)cc1 [GW829055X],potency estimated from few doses,"[1]; compound concentrations: 100 nM and 1000 nM (sheet 'Samples'), CATDS: 3.2884610425315097E-2",1.9 µM
same,potency estimated from few doses,[11]; CATDS: 4.1892877755586803E-2,1.06 µM
same,potency estimated from few doses,"[16]; compound concentrations: 100 nM and 1000 nM (sheet 'Samples'), CATDS: 0.148171076580532",0.138 µM
same,potency estimated from few doses,"[17]; compound concentrations: 100 nM and 1000 nM (sheet 'Samples'), CATDS: 3.8918058303858701E-2",1.25 µM
Cn1cc(C2=C(c3cccc([N+](=O)[O-])c3)C(=O)NC2=O)c2ccccc21 [RO0317474-000],potency estimated from few doses,[20]; CATDS: 0.12983117909003999,1.96 µM
same,potency estimated from few doses,[18]; CATDS: 0.221818886522231,0.628 µM
Cl.Fc1cccc(COc2ccc(Nc3ncnc4cc(-c5ccc[nH]5)sc34)cc2Cl)c1 [GW693881A],potency estimated from few doses,[20]; CATDS: 0.24245202120631801,0.56 µM

# Source: publication PMC11062922 (Nature Chemical Biology, 2023)
